Screens deposited in PubChem by National Center for Advancing Translational Sciences (NCATS).
D1 agonist = human D1 receptor agonism | activation, % at 2 µM | AID 504660 | HEK293 T-REx D1 cells, calcium flux, agonist mode | P21728 | actives 1% (n = 360,000); in the data active = activation above about 30%; note: 0% is about no effect
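Agonism was scored from calcium flux recorded over 180 s (1 read/s) after pintool compound addition, following a 10-cycle baseline. Cells were inducible force-coupled HEK293 TREx D1, plated overnight at 30 C and loaded with no-wash calcium dye.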
DRD3 antagonist = blocks the human D3 dopamine receptor | P35462 | D3R cells, DiscoveRx beta-arrestin luminescence, antagonist mode; stronger effect = lower value | max response, negative = inhibition, % | actives 2.5% (n = 360,000) | AID 652054; in the data active = max response below about -50%; inconclusive = no clear call, values can overlap the other calls; note: % is set by controls: 0 for no effect and ±100 for the full control effect
Target sequence (P35462 whole entry, looked up): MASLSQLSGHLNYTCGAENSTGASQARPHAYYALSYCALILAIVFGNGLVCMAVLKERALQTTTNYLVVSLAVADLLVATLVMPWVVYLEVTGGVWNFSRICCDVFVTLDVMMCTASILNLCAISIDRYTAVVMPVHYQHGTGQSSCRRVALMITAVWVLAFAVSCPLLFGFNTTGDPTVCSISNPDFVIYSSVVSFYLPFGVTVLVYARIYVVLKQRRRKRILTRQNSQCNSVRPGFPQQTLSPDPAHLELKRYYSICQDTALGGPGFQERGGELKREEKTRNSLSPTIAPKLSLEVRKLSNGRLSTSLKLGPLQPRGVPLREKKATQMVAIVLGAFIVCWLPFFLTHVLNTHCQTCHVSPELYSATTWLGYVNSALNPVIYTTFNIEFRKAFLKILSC
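Cells plated overnight at 1500 cells/well, then exposed to library compounds with dopamine controls for 90 minutes at 37 degrees C. DiscoveRx reagent added for 30–60 minutes at room temperature; luminescence read, quantitative HTS format.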
D1 antagonist = human D1 dopamine receptor antagonism | activity change, negative = inhibition, % at 10 µM | AID 504652 | P21728 | actives 3.2% (n = 360,000) | HEK293 TREx D1 cells, calcium flux, dopamine EC80; stronger effect = lower value; in the data active = activity change below about -30%; note: % is set by controls: 0 for no effect and ±100 for the full control effect
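Using tetracycline-induced force-coupled D1 Hek293 cells and a calcium dye, signals were followed for 180 s after compound, then for 180 s after EC80 dopamine, to detect inhibitors.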
D3 ag = D3 dopamine receptor (human) agonism | D3R DiscoveRx beta-arrestin cells, luminescence, 90 min | max activation, % | actives 0.58% (n = 410,000); in the data active = max activation above about 30%; note: 0% is about no effect
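Agonist mode: compounds and dopamine controls were applied to plated cells for 90 min at 37 degrees C after an overnight attachment at 1500 cells/well. Luminescent read-out followed 30 - 60 minutes at room temperature with DiscoveRx detection reagent.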
D1 potentiator = human D1 dopamine receptor positive modulation. potentiation, % at 10 µM. actives 0.036% (n = 360,000). AID 504651. HEK293 TREx D1 cells, calcium flux, dopamine EC20 potentiation. P21728; in the data active = potentiation above about 30%; note: 0% is about no effect
Starred values were filed as active, the others as inactive; ? = inconclusive; . = no result given. Shown are actives, neighbours in structure and some others; about 6.1% of the full set was active somewhere.

SMILES | D1 agonist | DRD3 antagonist | D1 antagonist | D3 ag | D1 potentiator
O=C(COc1ccccc1[N+](=O)[O-])N1CCN(S(=O)(=O)c2ccccc2)CC1 | 1.6 | 0.9 | -95.5* | -1.3 | -11.1
COc1cccc(/C=N/Nc2snc(SC)c2C#N)c1O | 37.0* | ? | -41.3* | 3.6 | -0.9
Cc1ccccc1N1CCN(S(=O)(=O)c2nnc(NC(=O)c3ccco3)s2)CC1 | 4.8 | 3.0 | -20.8 | -6.8 | -9.6
CC1(C)C/C(=N\NC(=S)Nc2ccccc2F)c2cc(O)ccc2O1 | 1.4 | -53.5* | -4.5 | -8.1 | -4.9
COc1ccc(Br)cc1CN1CCSCC1 | -4.4 | 18.4 | -1.1 | -4.9 | -0.5
Cc1ccc(C)c(-n2c(CCC(=O)O)ccc2-c2ccc(Cl)cc2)c1 | 23.2 | . | -31.8* | 1.4 | -2.4
COc1cc2c(cc1OC)C1Cc3ccc(OC)c(OC)c3CN1CC2 (centres undefined) | 0.1 | ? | -74.3* | -13.9 | -14.0
CC(=O)c1ccc(NC(=S)NCCc2cccc(Cl)c2)cc1 | 21.7 | -27.0 | -37.1* | -14.9 | -6.2
Cc1cccc(NC(=O)C(C)OC(=O)CNC(=O)C2CCCCC2)c1 (centres undefined) | . | 26.4 | . | 1.0 | .
CC(=O)Nc1cccc(C(=O)/C=C/c2cccs2)c1 | 5.5 | -62.4* | -4.3 | -4.9 | -4.5
CSc1ccc(CN2CCC(C)(Oc3ccc4ccccc4c3)C2)cc1 (centres undefined) | . | ? | . | -14.4 | .
COC(=O)c1cc(Cl)c(NC(=O)c2cc(OC)c(OC)c(OC)c2)cc1OC | 1.4 | 33.0 | 5.2 | 41.1* | -8.1
COc1cc2c(cc1OC)C(c1ccccc1)N(C(=O)CCl)CC2 (centres undefined) | 1.5 | -62.1* | -31.7* | -1.8 | -4.5
Oc1ccccc1C1CCCCC1c1ccccc1 (centres undefined) | 5.4 | -11.0 | -39.3* | -2.5 | -4.1
Cc1ccccc1CN1CCN(C/C=C/c2ccccc2)CC1 | 2.5 | -191.9* | 5.4 | -40.6 | 0.9
NC(=O)CC(NC(=O)Cc1cccc2ccccc12)c1ccc(N2CCC(N3CCCCC3)CC2)c([N+](=O)[O-])c1 (centres undefined) | 0.9 | 0.0 | 0.1 | 0.0 | -2.3
COc1ccccc1C(=O)Nc1nnc2n1CCS2 | 2.9 | . | 25.7 | 4.3 | -4.2
CCN(Cc1ccncc1)Cc1nc(-c2ccc(C(=O)OC)cc2)no1 | 1.1 | 0.3 | 12.9 | 13.5 | -0.6
CCOC(=O)c1cc(-c2ccccc2)n(CCC(=O)Nc2ccc(Cl)c(C(F)(F)F)c2)c1C | 26.2 | . | -8.3 | 2.6 | -2.5
CCCCCCOc1ccc(N2C(=O)CC(N3CCN(C(=O)c4ccco4)CC3)C2=O)cc1 (centres undefined) | 19.4 | -6.2 | -40.8* | -0.2 | -3.8
CNC(=O)C1CCC(Cn2c(=O)c3sccc3n(CC(=O)NCc3ccc(F)cc3)c2=O)CC1 (centres undefined) | 2.1 | . | 1.3 | 0.3 | -1.9
C/C(=C\c1ccccc1)CN1CCN(c2ccccc2F)CC1 | 1.3 | -82.2* | -22.1 | -28.7 | -12.0
Cn1ccc2c(OCC(=O)Nc3ccc([N+](=O)[O-])cc3)cccc2c1=O | 2.6 | . | -37.0* | -5.1 | -0.4
CSc1ccc(N2CCN(CCCNC(=O)Nc3ccccc3F)CC2)cc1 | 75.1* | ? | -4.3 | 30.8* | -24.4
CC[C@@H](C(=O)O)[C@@H]1O[C@@H]([C@@H](C)[C@H](O)[C@H](C)C(=O)[C@H](CC)[C@H]2O[C@]3(C=C[C@@H](O)[C@]4(CC[C@@](C)([C@H]5CC[C@](O)(CC)[C@H](C)O5)O4)O3)[C@H](C)C[C@@H]2C)[C@@H](C)C[C@@H]1C | . | . | . | 54.2* | .
SMILES | D1 agonist | DRD3 antagonist | D1 antagonist | D3 ag | D1 potentiator
C=CCNC(=S)NNC(=O)CC12CC3CC(CC(C3)C1)C2 | 0.6 | 9.2 | -42.2* | 7.8 | -15.4
COc1ccc(C2C(C#N)=C(N)Oc3cc(C)n(Cc4ccncc4)c(=O)c32)cc1 (centres undefined) | 0.5 | -5.2 | -34.6* | 6.0 | -1.8
CCCCNc1nc2ccccc2nc1Cl | 0.2 | 5.9 | -8.2 | 1.8 | 4.3
Cc1nc(N2CCN(S(=O)(=O)c3ccc(Br)cc3)CC2)c2c(C)c(C)sc2n1 | 3.0 | -55.0* | -9.2 | 5.3 | -0.1
COc1cccc(OC)c1C(=O)NCCNc1nc2cc(C)cc(C)c2cc1C#N | . | -1.4 | . | 7.4 | .
O=C(NCCc1ccc(F)cc1)c1ccc(Cl)c(S(=O)(=O)N2CCOCC2)c1 | 9.5 | 10.4 | -32.6* | 6.3 | -8.8
CC(=O)Nc1cc(-c2cccc(C(=O)NCCO)c2)cn2c(-c3cccc(C(F)(F)F)c3)cnc12 | . | -21.0 | . | -5.3 | .
CC(C)(C)C(=O)Nc1cccc2[nH]ncc12 | 2.2 | -26.9 | 1.0 | -5.1 | -4.3
COC(=O)CCCC(=O)N1CCCC(C(=O)c2ccccc2SC)C1 (centres undefined) | 3.4 | -8.1 | -20.3 | -0.1 | -5.2
COc1ccc(Cl)cc1C(=O)NNC(=S)NC(=O)c1ccc(F)c(F)c1 | 171.0* | -13.4 | 5.6 | -12.7 | -2.4
O=C(c1cc(C2CCCCN2C(=O)CCCc2ccccc2)on1)N1CCOCC1 (centres undefined) | . | -51.2* | . | -7.3 | .
OC[C@H]1O[C@@H](c2nc3ccc(-c4nc(-c5cccs5)no4)cc3[nH]2)C[C@@H]1O | . | 0.0 | . | 8.5 | .
S=C(Nc1ccccc1Cl)N1CCCCC1 | 4.4 | 12.7 | 5.3 | -5.1 | -1.6
COC(=O)c1ccc(OC)c(CN2CCCN(Cc3ccc(C)cc3)S2(=O)=O)c1 | 4.8 | . | -33.9* | 5.6 | -2.9
Cc1[nH]n(-c2ccccc2)c(=O)c1/C=N/NC(=O)c1ccccc1F | -0.4 | 3.5 | 1.6 | -1.2 | 2.0
Cc1ccc(-c2nc(N)sc2CC(=O)OCC(=O)NC2CCCC(C)C2C)cc1 (centres undefined) | 2.8 | 4.7 | -41.4* | 12.0 | -11.8
CCCSc1ncnc2c1c(-c1ccccc1)cn2-c1ccccc1OC | 5.3 | . | 3.2 | 8.4 | 4.7
OCCN1CCN(CCOc2ccccc2-c2ccccc2)CC1 | 7.2 | -84.5* | -6.4 | -23.9 | -6.5
COCCCN1C(=O)c2[nH]nc(-c3ccccc3O)c2C1c1ccc(OCc2ccccc2)cc1 (centres undefined) | -0.3 | . | -23.9 | 3.1 | 2.0
O=C(NCCc1c[nH]c2ccccc12)c1[nH]c(C(F)(F)F)nc1-c1ccccc1 | . | 1.7 | . | 2.2 | .
O=C(Oc1c(Cl)cc(Cl)c2cccnc12)c1cccc([N+](=O)[O-])c1 | 4.3 | -94.4* | -0.6 | -29.5 | 0.8
COc1ccc(CCNC(=O)CCOc2ccc(C)cc2)cc1OC | 1.3 | 0.1 | -17.7 | 3.9 | 0.1
Cc1ccc2oc(-c3ccc(Cl)cc3)c(O)c(=O)c2c1 | 70.5* | . | -22.2 | 17.7 | -1.9
C/C(=N\NC(=O)c1c[nH]c2ccccc12)c1ccccn1 | -3.9 | ? | -4.1 | -7.6 | -4.3
CCSc1nnc(NC(=O)c2cccc(S(=O)(=O)N(C)c3ccccc3)c2)s1 | 2.0 | 0.6 | 5.6 | 1.5 | -4.8
CC1=C(C(=O)N(C)C)CC(CC(=O)NCc2cccc3ccccc23)C(=O)N1Cc1ccc(F)cc1 (centres undefined) | . | 14.8 | . | 9.1 | .
CC(C)C[C@H]1CN([C@@H](Cc2ccccc2)CN2CCC[C@H]2CN2C(=O)C(=O)NC[C@@H]2Cc2ccc(O)cc2)C(=O)C(=O)N1CC1CCCCCC1 | . | -9.3 | . | -7.5 | .
CN(c1ccccc1)S(=O)(=O)c1ccc2[nH]c(=O)oc2c1 | 1.9 | 6.4 | -9.9 | -7.7 | -9.2
